PubChem BioAssay AID1159580 (chemical genetic matrix, 2015)
About 2,000 (36%) of roughly 5,500 compounds were called active. Inconclusive results (about 18%) are left out. Rule as the data show it: active = normalized growth mostly below about 0.91 (no sharp cut-off); inconclusive = no clear call, values can overlap the other calls; inactive = mostly above about 0.92. This is one part of the list.

Assay: chemical genetic growth profiling, strain panel (AID 1159580);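 also: tested at 20 µM; growth read once vehicle control cultures reached saturation at 30 °C; 1 = growth at the plate median or of vehicle wells; lower values mean less growth of the strain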
Details: growth OD

Measured: normalized growth

COc1c(O)cc(O)cc1O
inactive: S. cerevisiae deletion strains, locus YJR066W, strain TOR1, active compounds read low 0.977 | S. cerevisiae deletion strains, locus YKL009W, strain mrt4, active compounds read low 1.07 | S. cerevisiae deletion strains, locus YKL068W, active compounds read low 0.995 | S. cerevisiae deletion strains, locus YKL085W, strain MDH1 (second series), active compounds read low 1.02 | S. cerevisiae deletion strains, locus YKL085W, strain MDH1, active compounds read low 1.02 | S. cerevisiae deletion strains, locus YKL160W, strain elf1, active compounds read low 1.02 | S. cerevisiae deletion strains, locus YKR001C, strain vps1, active compounds read low 1.01 | S. cerevisiae deletion strains, locus YKR026C, strain gcn3, active compounds read low 0.991 | S. cerevisiae deletion strains, locus YKR091W, strain srl3, active compounds read low 0.996 | S. cerevisiae deletion strains, locus YLL001W, strain dnm1, active compounds read low 0.999 | S. cerevisiae deletion strains, locus YLL026W, active compounds read low 0.994 | S. cerevisiae deletion strains, locus YLL041C, strain sdh2, active compounds read low 0.996 | S. cerevisiae deletion strains, locus YLR027C, strain aat2, active compounds read low 0.985 | S. cerevisiae deletion strains, locus YLR039C, strain RIC1, active compounds read low 1.06 | S. cerevisiae deletion strains, locus YLR058C, strain SHM2, active compounds read low 1.01 | S. cerevisiae deletion strains, locus YLR102C, strain apc9, active compounds read low 0.987 | S. cerevisiae deletion strains, locus YLR113W, strain HOG1, active compounds read low 1.03 | S. cerevisiae deletion strains, locus YLR221C, strain rsa3, active compounds read low 0.992 | S. cerevisiae deletion strains, locus YLR258W, strain gsy2, active compounds read low 0.997 | S. cerevisiae deletion strains, locus YLR262C, strain YPT6 (second series), active compounds read low 1.02 | S. cerevisiae deletion strains, locus YLR262C, strain YPT6, active compounds read low 1.08 | S. cerevisiae deletion strains, locus YLR268W, strain sec22, active compounds read low 1.05 | S. cerevisiae deletion strains, locus YLR320W, strain mms22, active compounds read low 0.994 | S. cerevisiae deletion strains, locus YLR330W, strain CHS5, active compounds read low 1.01 | S. cerevisiae deletion strains, locus YLR342W, strain FKS1 (second series), active compounds read low 1.08 | S. cerevisiae deletion strains, locus YLR342W, strain FKS1, active compounds read low 0.997 | S. cerevisiae deletion strains, locus YLR357W, strain rsc2, active compounds read low 0.958 | S. cerevisiae deletion strains, locus YLR370C, strain arc18, active compounds read low 0.992 | S. cerevisiae deletion strains, locus YLR371W, strain rom2, active compounds read low 0.984 | S. cerevisiae deletion strains, locus YLR384C, strain iki3, active compounds read low 1 | S. cerevisiae deletion strains, locus YLR418C, strain cdc73, active compounds read low 0.988 | S. cerevisiae deletion strains, locus YML016C, strain PPZ1, active compounds read low 0.994 | S. cerevisiae deletion strains, locus YML032C, strain rad52, active compounds read low 1.02 | S. cerevisiae deletion strains, locus YML120C, strain ndi1, active compounds read low 1 | S. cerevisiae deletion strains, locus YML124C, strain tub3, active compounds read low 0.997 | S. cerevisiae deletion strains, locus YMR058W, strain fet3, active compounds read low 1.01 | S. cerevisiae deletion strains, locus YMR078C, strain ctf18, active compounds read low 0.986 | S. cerevisiae deletion strains, locus YMR125W, strain sto1, active compounds read low 0.992 | S. cerevisiae deletion strains, locus YMR129W, active compounds read low 0.99 | S. cerevisiae deletion strains, locus YMR205C, strain PFK2, active compounds read low 0.997 | S. cerevisiae deletion strains, locus YMR223W, strain ubp8, active compounds read low 1.01 | S. cerevisiae deletion strains, locus YMR231W, strain pep5, active compounds read low 0.967 | S. cerevisiae deletion strains, locus YMR307W, strain GAS1, active compounds read low 1.08 | S. cerevisiae deletion strains, locus YNL067W, strain RPL9B, active compounds read low 1 | S. cerevisiae deletion strains, locus YNL071W, strain lat1, active compounds read low 1 | S. cerevisiae deletion strains, locus YNL128W, strain TEP1, active compounds read low 1.04 | S. cerevisiae deletion strains, locus YNL183C, strain NPR1, active compounds read low 0.988 | S. cerevisiae deletion strains, locus YNL209W, strain ssb2, active compounds read low 1.02 | S. cerevisiae deletion strains, locus YNL233W, strain BNI4, active compounds read low 0.99 | S. cerevisiae deletion strains, locus YNL248C, strain rpa49, active compounds read low 1 | S. cerevisiae deletion strains, locus YNL250W, strain rad50, active compounds read low 0.956 | S. cerevisiae deletion strains, locus YNL271C, strain bni1, active compounds read low 0.994 | S. cerevisiae deletion strains, locus YNL298W, strain CLA4, active compounds read low 0.998 | S. cerevisiae deletion strains, locus YNL307C, strain MCK1, active compounds read low 0.998 | S. cerevisiae deletion strains, locus YNL322C, strain KRE1 (second series), active compounds read low 0.987 | S. cerevisiae deletion strains, locus YNR049C, strain mso1, active compounds read low 0.994 | S. cerevisiae deletion strains, locus YNR052C, strain pop2, active compounds read low 0.985 | S. cerevisiae deletion strains, locus YOL012C, strain htz1 0.85 | S. cerevisiae deletion strains, locus YOL147C, strain pex11, active compounds read low 1 | S. cerevisiae deletion strains, locus YOR001W, strain rrp6, active compounds read low 1.01 | S. cerevisiae deletion strains, locus YOR061W, strain CKA2, active compounds read low 1.01 | S. cerevisiae deletion strains, locus YOR069W, strain VPS5, active compounds read low 0.986 | S. cerevisiae deletion strains, locus YOR070C, strain gyp1, active compounds read low 1.02 | S. cerevisiae deletion strains, locus YOR080W, strain dia2, active compounds read low 0.99 | S. cerevisiae deletion strains, locus YOR083W, strain WHI5, active compounds read low 1.01 | S. cerevisiae deletion strains, locus YOR106W, strain vam3, active compounds read low 1.04 | S. cerevisiae deletion strains, locus YOR136W, strain idh2, active compounds read low 0.991 | S. cerevisiae deletion strains, locus YOR144C, strain elg1, active compounds read low 1 | S. cerevisiae deletion strains, locus YOR184W, strain ser1, active compounds read low 1.1 | S. cerevisiae deletion strains, locus YOR231W, strain MKK1, active compounds read low 1.04 | S. cerevisiae deletion strains, locus YOR265W, strain rbl2, active compounds read low 1.02 | S. cerevisiae deletion strains, locus YOR270C, strain vph1, active compounds read low 1.04 | S. cerevisiae deletion strains, locus YOR290C, strain snf2, active compounds read low 1.01 | S. cerevisiae deletion strains, locus YOR316C, strain cot1, active compounds read low 0.99 | S. cerevisiae deletion strains, locus YPL051W, strain arl3, active compounds read low 1 | S. cerevisiae deletion strains, locus YPL055C, strain LGE1, active compounds read low 1.07 | S. cerevisiae deletion strains, locus YPL078C, strain atp4, active compounds read low 1.01 | S. cerevisiae deletion strains, locus YPL106C, strain sse1, active compounds read low 0.986 | S. cerevisiae deletion strains, locus YPL240C, strain hsp82, active compounds read low 1 | S. cerevisiae deletion strains, locus YPL241C, strain CIN2, active compounds read low 1.01 | S. cerevisiae deletion strains, locus YPL256C, strain CLN2, active compounds read low 1.02 | S. cerevisiae deletion strains, locus YPR119W, strain clb2, active compounds read low 0.997 | S. cerevisiae deletion strains, locus YPR141C, strain kar3, active compounds read low 0.971 | S. cerevisiae deletion strains, locus YPR163C, strain tif3, active compounds read low 0.997 | S. cerevisiae deletion strains, locus YPR167C, strain met16, active compounds read low 0.992 | S. cerevisiae deletion strains, strain wtn01, active compounds read low 1.03 | S. cerevisiae strains, strain wild type, active compounds read low 1.05
